Assay results taken from PubChem BioAssay (NCI).
Compounds without any hit were thinned out: in the full panel of roughly 83,000, 20% have a hit.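 The test compound was applied at a single concentration to cells in 96-well plates for 48 hours, and percent growth was recorded.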 Values without a mark were called inactive. Active and inactive are the calls of the source. Rule for the calls: active = growth percent below 10; inactive = the rest.

Tests used:
Assay in all cases: NCI-60 one-dose screen, 48 h (100 = growth as untreated, 0 = no growth, -100 = all killed)
Settings in all cases: 10 µM unless noted
SK-MEL-2 melanoma = system: SK-MEL-2 melanoma
EKVX NSCLC = system: EKVX NSCLC
SN12C renal = system: SN12C renal
UO-31 renal = system: UO-31 renal
TK-10 renal = system: TK-10 renal
ACHN renal = system: ACHN renal
CAKI-1 renal = system: CAKI-1 renal
A498 renal = system: A498 renal
CCRF-CEM leukemia = system: CCRF-CEM leukemia
MOLT-4 leukemia = system: MOLT-4 leukemia
SR leukemia = system: SR leukemia
RPMI-8226 leukemia = system: RPMI-8226 leukemia
OVCAR-8 ovarian = system: OVCAR-8 ovarian
OVCAR-5 ovarian = system: OVCAR-5 ovarian
OVCAR-4 ovarian = system: OVCAR-4 ovarian
SK-OV-3 ovarian = system: SK-OV-3 ovarian
IGROV1 ovarian = system: IGROV1 ovarian
OVCAR-3 ovarian = system: OVCAR-3 ovarian
HS 578T breast = system: HS 578T breast
NCI/ADR-RES ovarian = system: NCI/ADR-RES ovarian

SMILES	growth (SK-MEL-2 melanoma)	growth (EKVX NSCLC)	growth (SN12C renal)	growth (UO-31 renal)	growth (TK-10 renal)	growth (ACHN renal)	growth (CAKI-1 renal)	growth (A498 renal)	growth (CCRF-CEM leukemia)	growth (MOLT-4 leukemia)	growth (SR leukemia)	growth (RPMI-8226 leukemia)	growth (OVCAR-8 ovarian)	growth (OVCAR-5 ovarian)	growth (OVCAR-4 ovarian)	growth (SK-OV-3 ovarian)	growth (IGROV1 ovarian)	growth (OVCAR-3 ovarian)	growth (HS 578T breast)	growth (NCI/ADR-RES ovarian)
COc1ccc(-n2c(-c3ccccc3)c(-c3ccccc3)c3c(SCC(=O)N/N=C/c4ccc(Cl)cc4)ncnc32)cc1	107%	87%	99%	74.5%	108%	101%	87.9%	75.6%	93.4%	97%	105%	87.4%	85.3%	98.3%	92%	73%	87.9%	85.9%	93%	87.1%
CCCCC(CC)OC(=O)C(Br)CC (stereo not given)	100%	105%	115%	93.6%	103%	109%	99%	97.4%	109%	95.4%	94.3%	113%	101%	106%	90.6%	114%	105%	104%	101%	98.7%
C=C1c2nc3ccccc3n2C=C(c2ccc(Cl)cc2)N1Cc1ccccc1	69.7%	70.8%	95.1%	48.2%	119%	81.4%	79%	84.7%	78.9%	58.5%	23.7%	35.3%	75.6%	99.9%	-8.06% (active)	83.4%	106%	92.2%	87%	79.4%
COc1ccc(-c2nc(/C=N/Nc3cc(C)nc4ccc(Cl)cc34)c(C)o2)cc1	101%	-19.4% (active)	-92.9% (active)	-98.4% (active)	-36.1% (active)	-100% (active)	-85.6% (active)	73%	-54.3% (active)	-46.7% (active)	-5.37% (active)	-50.8% (active)	-82% (active)	-93.3% (active)	-95.3% (active)	92.5%	-78.8% (active)	-96.9% (active)	-29.3% (active)	-74.7% (active)
COc1ccc(Cn2cc3c(c2-c2cc(OC)c(OC)c(OC)c2)CCc2cnoc2-3)cc1	42.8%	34.8%	34.6%	30.4%	73.8%	33.1%	21.2%	3.83% (active)	12.9%	23.3%	13.1%	23.4%	34.6%	47.7%	22.6%	-0.435% (active)	7.18% (active)	-5.4% (active)	15.9%	20.1%
O=C(CCl)N(C1CCCCC1)C1CCCCC1	108%	104%	107%	98.3%	104%	109%	98.7%	91.7%	42.6%	110%	100%	112%	104%	111%	89.7%	117%	96.7%	114%	105%	105%
CCO/C=N/C1=C(C#N)C(c2ccc(Cl)cc2)c2c(c3ccccc3n(C)c2=O)O1 (stereo not given)	85.4%	74%	74.6%	56.2%	115%	75.7%	-0.281% (active)	47.9%	66.9%	75.2%	22.7%	88.1%	86.3%	85.1%	68.6%	81.8%	59.1%	64.3%	65.5%	57.3%
CC(C)(C)n1cc(-c2ccnc(NCCCNS(=O)(=O)c3cccc(F)c3)c2)c(-c2cccc(O)c2)n1	61%	51.5%	59.7%	57.8%	97.9%	51.7%	56.2%	51.9%	39.6%	33.4%	16.4%	17.5%	57.5%	68.2%	57.8%	89.2%	58.8%	65.7%	58.2%	62%
